Drawing on PubChem BioAssay (EPA / NIEHS), this text covers outcome and AC50 for 13 molecules.

The test system of assay [1] is zebrafish Androgen Receptor (AR), gene 100005148. The assay can be described thus: ATG_zfAR_XSP1: Attagene TRANS-FACTORIAL Multi-Species (XSP1) HepG2 Assay for zebrafish Androgen Receptor (AR) (AID 2283771). Summed up: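 Gain-of-signal versus DMSO was measured as reporter transcripts quantified by RT-PCR, fluorescent labelling and capillary electrophoresis after 24 h chemical exposure. The cells were HepG2 expressing a chimeric zebrafish AR-GAL4, co-stimulated with 3 nM 6-alpha-fluorotestosterone.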

Assay [2] addresses zebrafish Estrogen Receptor (ESR1), esr1 (gene 259252) (UniProt P57717). The assay can be described thus: ATG_zfER1_XSP1: Attagene TRANS-FACTORIAL Multi-Species (XSP1) HepG2 Assay for zebrafish Estrogen Receptor (ESR1) (AID 2283772). In outline:
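HepG2 cells transiently transfected with a GAL4-UAS reporter and chimeric zebrafish ER-Gal4, dosed 24 h with 3 nM 6-alpha-fluorotestosterone present. Reporter mRNA measured by RT-PCR and capillary electrophoresis; gain of signal versus DMSO.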

For assay [3], the system named is zebrafish Estrogen Receptor (ESR2B), gene 317733. Nature of the assay: ATG_zfER2b_XSP1: Attagene TRANS-FACTORIAL Multi-Species (XSP1) HepG2 Assay for zebrafish Estrogen Receptor (ESR2B) (AID 2283773). Summed up:
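Multiplexed TRANS format in transfected HepG2 liver cells, chimeric NR-Gal4 from zebrafish ESR2B. 24 h dosing; medium contains 3 nM 6-alpha-fluorotestosterone. mRNA induction by RT-PCR/CE, positive direction vs DMSO.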

The test system of assay [4] is frog Estrogen Receptor (ESR2), gene 100174814. Nature of the assay: ATG_frER2_XSP1: Attagene TRANS-FACTORIAL Multi-Species (XSP1) HepG2 Assay for frog Estrogen Receptor (ESR2) (AID 2283774). Summed up:
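HepG2, transient MRTU transfection (GAL4-UAS reporters, exogenous NR-Gal4 chimeras); 24 h compound exposure; 3 nM 6α-fluorotestosterone co-added; total RNA → RT-PCR → 6-FAM primer extension → HpaI → CE. Positive direction vs DMSO.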

The subject of assay [5] is zebrafish Estrogen Receptor (ESR2A), gene 317734. Nature of the assay: ATG_zfER2a_XSP1: Attagene TRANS-FACTORIAL Multi-Species (XSP1) HepG2 Assay for zebrafish Estrogen Receptor (ESR2A) (AID 2283778). In outline:
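Transient transfection of HepG2 (human liver) with MRTU constructs; chemical dosing for 24 h; medium contained 3 nM 6-alpha-fluorotestosterone to partly stimulate AR. RT-PCR/CE fluorescence of reporter transcripts; positive direction vs DMSO.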

The target of assay [6] is chicken Estrogen Receptor (ESR1), ESR1 (gene 396099) (UniProt P06212). The assay can be described thus: ATG_chERa_XSP1: Attagene TRANS-FACTORIAL Multi-Species (XSP1) HepG2 Assay for chicken Estrogen Receptor (ESR1) (AID 2283779). In outline: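 Read-out: fluorescent reporter mRNA fragments resolved by capillary electrophoresis after RT-PCR and HpaI digestion. Transfected HepG2 cells carried chimeric NR-Gal4 constructs, were dosed 24 h with 3 nM 6-alpha-fluorotestosterone added, and activity was fitted upward relative to DMSO.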

The target in assay [7] is Estrogen receptor (Homo sapiens) (UniProt P03372). The assay can be described thus: ATG_hERa_XSP1: Attagene TRANS-FACTORIAL Multi-Species (XSP1) HepG2 Assay for human Estrogen Receptor (ESR1) (AID 2283780). Summed up: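 Reporter transcripts from multiplexed GAL4-UAS units driven by NR-Gal4 chimeras in transiently transfected HepG2 were measured by RT-PCR with capillary electrophoresis 24 h post-dose, with 3 nM 6-alpha-fluorotestosterone present; gain-of-signal relative to DMSO.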

For assay [8], the system named is turtle Estrogen Receptor (ESR1), gene 101933533. Nature of the assay: ATG_trERa_XSP1: Attagene TRANS-FACTORIAL Multi-Species (XSP1) HepG2 Assay for turtle Estrogen Receptor (ESR1) (AID 2283781). In outline:
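Transfect HepG2 with reporter units → dose chemical 24 h (medium has 3 nM 6-alpha-fluorotestosterone) → isolate RNA, RT-PCR → FAM primer extension, HpaI digest → capillary electrophoresis; gain of signal vs DMSO.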

Assay [9] in a line: ACEA_ER_AUC_viability: ACEA Biosciences xCELLigence Real-Time Cell Analysis on Estrogen Receptor Agonism for Viability (AID 2283782).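 Further: hit means loss of impedance signal meaning reduced cell growth or viability.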 Summed up:
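Read-out: real-time electrical impedance (RT-CES) area under curve, loss of signal taken as reduced viability, normalized to DMSO baseline. T-47D cells, charcoal-stripped serum medium, compounds up to 100 uM final, continuous exposure, 80 h.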

Assay [10] has as its target Luciferin 4-monooxygenase (Photinus pyralis) (UniProt P08659). Nature of the assay: CCTE_Simmons_QuantiLum_inhib_2: CCTE's Firefly Luciferase Inhibition Assay, Simmons Lab (AID 2283767). In outline: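 Cell-free QuantiLum luciferase, 5 ng/well; compounds 5 nM–87.5 uM final, 8 conc, 0.5% DMSO; 30 min, 37C, dark. Detection reagent (150 uM D-luciferin, 147 uM dATP, CoA, DTT, pH 7.8 final) injected per well, kinetic luminescence. Triplicate biological replicates.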

Assay [11] is described as follows: ACEA_AR_agonist_AUC_viability: ACEA Biosciences xCELLigence Real-Time Cell Analysis on Androgen Receptor Agonism for Viability (AID 2283775).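 On AC50: viability read 80 hours after compound addition.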 In outline:
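Viability endpoint from xCELLigence impedance in 22Rv1 prostate cells at 80 h. Eight-point series, 100 uM maximum final.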

In assay [12] the test system is chicken Androgen Receptor (AR), gene 422165. Nature of the assay: ATG_chAR_XSP1: Attagene TRANS-FACTORIAL Multi-Species (XSP1) HepG2 Assay for chicken Androgen Receptor (AR) (AID 2283768). In outline: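 Reporter mRNA read by RT-PCR with fluorescent labelling and capillary electrophoresis 24 h after chemical dosing of transiently transfected HepG2 cells. Chicken AR-Gal4 chimera, partially stimulated with 3 nM 6-alpha-fluorotestosterone; activity fitted upward relative to DMSO.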

In assay [13] the test system is frog Estrogen Receptor (ESR1), gene 398734. Nature of the assay: ATG_frER1_XSP1: Attagene TRANS-FACTORIAL Multi-Species (XSP1) HepG2 Assay for frog Estrogen Receptor (ESR1) (AID 2283777). Summed up: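 Transient MRTU transfection, HepG2 (human liver); 24 h dosing, 3 nM 6α-fluorotestosterone co-added; RNA → RT-PCR → 6-FAM labeling → CE; upward activity vs DMSO.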
Assay [14] concerns the target AR (gene 367) (UniProt P10275). The assay can be described thus: ACEA_AR_agonist_80hr: ACEA Biosciences xCELLigence Real-Time Cell Analysis on Androgen Receptor Agonism for Proliferation (AID 2283783).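 Further: hits increase impedance growth signal above DMSO baseline.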 Summed up:
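Impedance (RT-CES) growth signal at 80 h post-dose; 22Rv1 cells, 8-pt 1:4 series, top 100 uM final, DMSO ≤0.5%; duplicate plates; gain-of-signal fit relative to DMSO baseline.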

Assay [15] deals with AR (gene 367) (UniProt P10275). The assay can be described thus: ACEA_AR_antagonist_80hr: ACEA Biosciences xCELLigence Real-Time Cell Analysis on Androgen Receptor Antagonism for Proliferation (AID 2283787).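 Further: 22Rv1 human prostate cancer cells with growth followed by electrical impedance; hits lower the impedance growth signal relative to DMSO.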 In outline:
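Measures real-time proliferation of 22Rv1 prostate cancer cells by electrode impedance at 80 hours after dosing. Test articles ran at eight concentrations (1:4 steps, top 100 uM final) in biological duplicate.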

A short description of assay [16]: ACEA_AR_antagonist_AUC_viability: ACEA Biosciences xCELLigence Real-Time Cell Analysis on Androgen Receptor Antagonism for Viability (AID 2283776).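 Further: 22Rv1 human prostate cancer cells growing on impedance electrode plates; area under impedance growth curve at 80 h after dosing as viability; hits lower the growth signal relative to DMSO meaning cytotoxicity.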 In outline: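 22Rv1 prostate cells, continuous dosing up to 100 uM final (0.5% DMSO max), duplicate plates. Growth measured by impedance; AUC at 80 h, loss of signal vs DMSO.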
Assay [17] concerns the target Estrogen receptor beta (Homo sapiens) (UniProt Q92731). Nature of the assay: ATG_hERb_XSP1: Attagene TRANS-FACTORIAL Multi-Species (XSP1) HepG2 Assay for human Estrogen Receptor (ESR2) (AID 2283788). Summed up: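 Transient MRTU transfection of HepG2; ERβ–GAL4 TRANS format; 24 h dosing; 3 nM 6α-fluorotestosterone co-added; RNA → RT-PCR → 6-FAM primer extension → CE; activity vs DMSO.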

Assay [18] is described as follows: ArunA_NOG_NeuritesPerNeuron: ArunA Biomedical's Neurite Outgrowth (NOG) Assay for Neurites Per Neuron (AID 2283758). In outline:
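Differentiated human H9-derived neurons exposed to chemicals for 48 h from seeding, then stained with Hoechst and βIII-tubulin/DyLight 488. Automated imaging counted neurites (processes >10 um) per valid neuron; loss of signal versus DMSO scored.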

Results filed as inconclusive are left out. Activity calls are given as the source filed them. How the source made its calls: active means hit-call score of the fitted dose curve at least 0.9, where 1 is the maximum; inconclusive means response in the unintended direction; inactive means score below 0.9.

Sequence of chicken Estrogen Receptor (ESR1), ESR1 (gene 396099) (P06212 whole entry, looked up, the tested form may be a part): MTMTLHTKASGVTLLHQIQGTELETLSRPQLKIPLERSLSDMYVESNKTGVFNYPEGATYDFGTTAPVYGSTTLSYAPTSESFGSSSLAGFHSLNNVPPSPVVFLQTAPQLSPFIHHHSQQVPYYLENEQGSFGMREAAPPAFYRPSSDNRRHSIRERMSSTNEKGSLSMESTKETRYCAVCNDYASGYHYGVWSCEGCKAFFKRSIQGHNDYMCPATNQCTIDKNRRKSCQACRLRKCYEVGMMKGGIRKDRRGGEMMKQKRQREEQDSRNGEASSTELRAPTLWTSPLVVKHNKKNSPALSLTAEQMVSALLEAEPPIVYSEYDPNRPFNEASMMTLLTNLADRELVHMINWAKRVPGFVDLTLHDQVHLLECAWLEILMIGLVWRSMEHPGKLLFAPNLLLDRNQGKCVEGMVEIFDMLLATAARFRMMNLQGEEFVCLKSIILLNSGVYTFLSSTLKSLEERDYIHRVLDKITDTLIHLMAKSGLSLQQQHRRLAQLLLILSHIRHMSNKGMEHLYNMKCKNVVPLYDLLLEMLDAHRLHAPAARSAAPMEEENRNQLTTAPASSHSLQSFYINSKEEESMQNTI
Sequence of AR (gene 367) (P10275 whole entry, looked up): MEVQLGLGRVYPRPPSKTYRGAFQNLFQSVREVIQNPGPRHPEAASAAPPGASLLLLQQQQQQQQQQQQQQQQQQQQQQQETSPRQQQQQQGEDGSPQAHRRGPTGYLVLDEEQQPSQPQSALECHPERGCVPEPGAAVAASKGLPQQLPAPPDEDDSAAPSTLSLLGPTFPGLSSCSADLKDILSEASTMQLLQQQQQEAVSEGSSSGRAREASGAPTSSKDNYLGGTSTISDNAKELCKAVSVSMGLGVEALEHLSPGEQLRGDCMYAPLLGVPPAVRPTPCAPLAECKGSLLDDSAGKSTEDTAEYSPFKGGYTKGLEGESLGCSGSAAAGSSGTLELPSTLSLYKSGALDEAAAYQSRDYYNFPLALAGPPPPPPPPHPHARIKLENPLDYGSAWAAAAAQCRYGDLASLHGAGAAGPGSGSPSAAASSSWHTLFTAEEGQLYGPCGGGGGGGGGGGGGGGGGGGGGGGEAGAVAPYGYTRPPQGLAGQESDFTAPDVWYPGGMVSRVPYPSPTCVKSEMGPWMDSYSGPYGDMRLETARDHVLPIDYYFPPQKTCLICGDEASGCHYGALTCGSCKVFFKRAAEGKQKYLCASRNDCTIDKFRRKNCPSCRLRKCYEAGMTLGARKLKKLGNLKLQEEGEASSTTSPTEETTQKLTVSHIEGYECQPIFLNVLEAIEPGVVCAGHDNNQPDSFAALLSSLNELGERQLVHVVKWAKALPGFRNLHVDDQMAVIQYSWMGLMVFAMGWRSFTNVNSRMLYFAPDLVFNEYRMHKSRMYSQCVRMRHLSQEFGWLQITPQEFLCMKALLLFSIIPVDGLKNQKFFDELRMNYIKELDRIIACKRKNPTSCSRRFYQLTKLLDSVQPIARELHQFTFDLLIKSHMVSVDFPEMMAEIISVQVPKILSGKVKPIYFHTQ
Sequence of zebrafish Estrogen Receptor (ESR1), esr1 (gene 259252) (P57717 whole entry, looked up, the tested form may be a part): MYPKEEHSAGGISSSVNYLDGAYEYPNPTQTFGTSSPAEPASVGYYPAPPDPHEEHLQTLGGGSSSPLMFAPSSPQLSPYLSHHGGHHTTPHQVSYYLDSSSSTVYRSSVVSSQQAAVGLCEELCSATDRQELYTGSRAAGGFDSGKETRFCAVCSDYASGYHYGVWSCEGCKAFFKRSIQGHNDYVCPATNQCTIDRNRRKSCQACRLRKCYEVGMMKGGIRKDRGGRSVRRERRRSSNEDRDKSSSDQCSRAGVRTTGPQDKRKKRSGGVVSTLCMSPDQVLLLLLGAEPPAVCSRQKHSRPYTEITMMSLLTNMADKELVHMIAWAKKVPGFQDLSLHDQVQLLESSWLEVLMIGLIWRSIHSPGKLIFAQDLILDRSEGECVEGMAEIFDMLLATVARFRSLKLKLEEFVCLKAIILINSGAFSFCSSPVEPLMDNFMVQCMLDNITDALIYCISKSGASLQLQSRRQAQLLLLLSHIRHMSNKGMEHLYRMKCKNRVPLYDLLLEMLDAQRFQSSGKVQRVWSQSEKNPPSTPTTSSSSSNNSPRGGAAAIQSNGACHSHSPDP
Sequence of Estrogen receptor (Homo sapiens) (P03372 whole entry, looked up, the tested form may be a part): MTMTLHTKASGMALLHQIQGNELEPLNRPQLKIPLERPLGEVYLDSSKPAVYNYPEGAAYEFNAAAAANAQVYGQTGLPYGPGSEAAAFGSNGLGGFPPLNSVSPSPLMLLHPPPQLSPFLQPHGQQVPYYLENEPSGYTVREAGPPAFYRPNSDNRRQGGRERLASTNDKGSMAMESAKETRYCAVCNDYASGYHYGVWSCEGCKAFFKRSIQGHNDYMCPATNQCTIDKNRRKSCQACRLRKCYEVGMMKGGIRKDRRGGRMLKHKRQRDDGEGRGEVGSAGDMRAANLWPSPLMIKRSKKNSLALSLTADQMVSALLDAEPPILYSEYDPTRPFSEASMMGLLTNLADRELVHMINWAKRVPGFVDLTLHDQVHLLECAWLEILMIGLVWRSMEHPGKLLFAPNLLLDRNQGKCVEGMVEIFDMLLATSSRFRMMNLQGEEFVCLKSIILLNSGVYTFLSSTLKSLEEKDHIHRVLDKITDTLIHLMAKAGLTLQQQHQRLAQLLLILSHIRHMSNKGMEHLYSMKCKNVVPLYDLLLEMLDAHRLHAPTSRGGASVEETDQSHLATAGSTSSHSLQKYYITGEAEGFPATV
Sequence of Luciferin 4-monooxygenase (Photinus pyralis) (P08659 whole entry, looked up): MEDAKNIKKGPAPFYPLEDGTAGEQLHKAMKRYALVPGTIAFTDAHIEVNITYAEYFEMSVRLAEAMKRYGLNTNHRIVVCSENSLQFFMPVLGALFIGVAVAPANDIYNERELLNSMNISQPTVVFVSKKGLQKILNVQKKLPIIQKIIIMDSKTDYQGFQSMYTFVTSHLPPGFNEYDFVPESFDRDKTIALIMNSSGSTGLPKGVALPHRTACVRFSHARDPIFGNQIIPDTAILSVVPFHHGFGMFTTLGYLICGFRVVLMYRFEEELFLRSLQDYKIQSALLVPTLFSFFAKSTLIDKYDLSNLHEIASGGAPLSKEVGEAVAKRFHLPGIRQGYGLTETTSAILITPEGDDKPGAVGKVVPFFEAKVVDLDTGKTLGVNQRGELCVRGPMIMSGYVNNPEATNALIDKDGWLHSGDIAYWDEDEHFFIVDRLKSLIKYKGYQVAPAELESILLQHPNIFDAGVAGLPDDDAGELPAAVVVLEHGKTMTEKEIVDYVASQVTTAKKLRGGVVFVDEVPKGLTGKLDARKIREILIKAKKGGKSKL
Sequence of Estrogen receptor beta (Homo sapiens) (Q92731 whole entry, looked up, the tested form may be a part): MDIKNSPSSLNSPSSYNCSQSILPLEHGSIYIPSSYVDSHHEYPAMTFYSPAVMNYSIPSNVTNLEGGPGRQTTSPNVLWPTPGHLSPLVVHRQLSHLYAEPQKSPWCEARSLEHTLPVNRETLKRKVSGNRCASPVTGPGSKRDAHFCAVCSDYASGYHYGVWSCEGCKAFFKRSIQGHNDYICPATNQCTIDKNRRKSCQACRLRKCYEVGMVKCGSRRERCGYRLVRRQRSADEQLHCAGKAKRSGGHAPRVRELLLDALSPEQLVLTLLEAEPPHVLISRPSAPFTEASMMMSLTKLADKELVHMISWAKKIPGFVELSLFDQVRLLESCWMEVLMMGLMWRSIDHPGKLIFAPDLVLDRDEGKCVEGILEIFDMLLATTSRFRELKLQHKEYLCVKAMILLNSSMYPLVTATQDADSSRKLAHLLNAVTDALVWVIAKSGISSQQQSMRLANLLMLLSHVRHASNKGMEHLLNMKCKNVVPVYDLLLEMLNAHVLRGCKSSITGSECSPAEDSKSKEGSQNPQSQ

With `CSC(=O)c1c(C(F)F)nc(C(F)(F)F)c(C(=O)SC)c1CC(C)C`, the outcome in assay [1], in [2], in [5], in assay [6] and in [8] was inactive. The AC50 in [3] is 32.3 µM (active); in assay [4], 0.955 µM (active); in [7], 6.12 µM (active); in assay [9], 81.2 µM (active).

For `CC(C)=CC1C(C(=O)OCc2coc(Cc3ccccc3)c2)C1(C)C` (centres undefined), the molecule was called inactive in assay [10]. The AC50 in assay [11] is 46 µM (active); in assay [9], 84 µM (active).

As to `CC(C)NC(=O)N1CC(=O)N(c2cc(Cl)cc(Cl)c2)C1=O`, the molecule was classed as inactive in assay [12], in [1], in assay [2], in assay [5], in assay [6] and in assay [9]. Also, the AC50 is 100 µM (active) in assay [3]; 100 µM (active) in [4]; 11.2 µM (active) in assay [11]; 100 µM (active) in assay [13]; 10.3 µM (active) in [7]; 41.4 µM (active) in [8].

Regarding `Cc1cnc(C2=NC(C)(C(C)C)C(=O)N2)c(C(=O)O)c1` (centres undefined), the result in [10], in [11], in assay [14] and in assay [15] was inactive.

`COP(=S)(OC)SCn1nnc2ccccc2c1=O`: the call in assay [10] and in assay [14] was inactive. For the same molecule, the AC50 in [11] was 79.9 µM (active); in assay [16] it was 64.7 µM (active); in assay [15], 83.1 µM (active).

Take `CC(C)(C)C(=O)C(Oc1ccc(Cl)cc1)n1cncn1` (centres undefined): the molecule was classed as inactive in [11].

`O=P(O)(O)CCCl`: the outcome in [10], in assay [11] and in [9] was inactive.

For `COP(=S)(OC)Oc1ccc([N+](=O)[O-])c(C)c1`, the molecule was called inactive in assay [10], in [2], in [5] and in [9]. Further, the AC50 in [3] is 74.4 µM (active); in assay [4], 65.9 µM (active); in assay [11] it was 87.3 µM (active); in [16] it was 71.9 µM (active); in assay [13], 48.9 µM (active); in assay [6] it was 43.2 µM (active). In addition, the AC50 was 36.7 µM (active) in assay [7], 50.1 µM (active) in assay [8] and 64 µM (active) in [17].

As for `CCN(CC)c1nc(C)cc(OP(=S)(OC)OC)n1`, the outcome in assay [10] and in [9] was inactive. Besides, the concentration at half-maximal activity (AC50) in [11] was 87.1 µM (active); in assay [16], 83.3 µM (active).

Turning to `COCC(C)N(C(=O)CCl)c1c(C)csc1C` (centres undefined), the molecule was called inactive in assay [11].

`COc1cc(OC)nc(NC(=O)NS(=O)(=O)c2ncccc2OCC(F)(F)F)n1`: the call in [11] was inactive.

`CC(C)C1(C)N=C(c2ncccc2C(=O)O)NC1=O` (centres undefined): the outcome in assay [18], in assay [11] and in assay [16] was inactive.

With `CCOP(=O)(OCC)Oc1nc(Cl)c(Cl)cc1Cl`, the molecule was called inactive in [10] and in assay [14]. Moreover, the AC50 in assay [11] is 72.4 µM (active); in [9], 68.3 µM (active); in assay [15] it was 76 µM (active).
